# Rows were chosen to be rich in hits. Some 2.6% of all compounds tested hit in one or more screens of this group.
# CRFBP-R2 block – blocks CRF-induced signaling of the CRF-BP/CRF-R2 complex | HEK293 CRF-R2/CRF-BP, CRF-induced calcium fluorescence | inhibition, % at 11.8 µM | 350,000 tested, 0.59% active;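 active = inhibition of the ligand-induced calcium signal above about 50% at the single tested concentration, limit read from the data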
# CRFBP-R2 agonist – CRF-BP/CRF-R2 complex agonism. activation, % at 13.2 µM. 350,000 tested, 0.46% active. AID 588473. HEK293 CRF-R2/CRF-BP, calcium dye fluorescence (FLIPR); percent of saturating CRF peptide response;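 active = activation of at least 50%, plus an integration ratio under a set limit after plate pattern correction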;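 note: plate controls were neutral control wells without compound for no effect and CRF at EC100 for full effect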
# IDE cell activ – activators of human insulin-degrading enzyme in cells; P14735; HEK cells, FAbeta-B cleavage, fluorescence polarization; 0% vehicle, 100% cell-free pure enzyme wells; activation, % at 5.96 µM; 340,000 tested, 0.073% active;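 active = activation above the mean of all tested compounds plus 3 SD, set per screening campaign, cut at about 17% in these data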
# Target sequence (P14735 whole entry, looked up): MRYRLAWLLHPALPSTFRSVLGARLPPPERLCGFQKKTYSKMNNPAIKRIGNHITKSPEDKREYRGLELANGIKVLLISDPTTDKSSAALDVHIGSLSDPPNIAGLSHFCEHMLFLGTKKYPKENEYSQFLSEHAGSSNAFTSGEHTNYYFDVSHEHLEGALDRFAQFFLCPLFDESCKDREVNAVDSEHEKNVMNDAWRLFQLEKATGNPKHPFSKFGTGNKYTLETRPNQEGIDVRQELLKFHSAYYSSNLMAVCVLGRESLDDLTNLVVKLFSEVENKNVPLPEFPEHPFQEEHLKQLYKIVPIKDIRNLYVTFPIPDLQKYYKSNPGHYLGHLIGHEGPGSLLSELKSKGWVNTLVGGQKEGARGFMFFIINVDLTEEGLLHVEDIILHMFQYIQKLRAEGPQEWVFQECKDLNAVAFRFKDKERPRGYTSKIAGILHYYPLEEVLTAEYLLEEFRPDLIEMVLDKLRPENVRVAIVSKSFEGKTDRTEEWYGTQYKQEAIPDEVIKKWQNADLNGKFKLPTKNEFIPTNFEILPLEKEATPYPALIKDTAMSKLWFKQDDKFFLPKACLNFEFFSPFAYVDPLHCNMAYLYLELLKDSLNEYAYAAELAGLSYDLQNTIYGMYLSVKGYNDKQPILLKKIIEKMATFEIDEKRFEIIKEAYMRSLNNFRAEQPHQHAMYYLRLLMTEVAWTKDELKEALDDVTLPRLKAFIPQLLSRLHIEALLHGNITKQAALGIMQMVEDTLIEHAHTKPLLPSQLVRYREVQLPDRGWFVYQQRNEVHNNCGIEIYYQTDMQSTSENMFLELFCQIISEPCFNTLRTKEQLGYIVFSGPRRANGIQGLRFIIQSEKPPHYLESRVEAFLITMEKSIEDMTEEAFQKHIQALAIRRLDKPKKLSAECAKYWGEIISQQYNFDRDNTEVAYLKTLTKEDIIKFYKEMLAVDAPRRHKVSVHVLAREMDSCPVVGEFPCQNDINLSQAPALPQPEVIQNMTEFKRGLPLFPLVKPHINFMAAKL
# TPT1 inh – C. albicans TPT1 enzyme inhibition; recombinant caTPT1, FP RNA substrate dephosphorylation; inhibition, % at 5 µM; AID 1962; 300,000 tested, 0.81% active;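 active = inhibition above the mean of all tested compounds plus 3 SD, set per screening campaign, cut at about 24% in these data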;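 note: plate controls were DMSO alone for no effect and ferristatin control at 100 nM for full effect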
# Myeloid diff 2 – myeloid differentiation induction; AID 624256; ER-HoxA9 myeloid progenitors, lysozyme-GFP differentiation, flow cytometry; calls only at 10 µM; 360,000 tested, 1% active;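 active = normalized GFP-positive differentiation at or above the plate's own cutoff, the solvent-only control mean plus 3 SD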;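 note: cells exposed to compound for four days before flow analysis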
# IDE inh – cellular human IDE inhibition | inhibition, % at 5.59 µM | 320,000 tested, 0.41% active | AID 434962 | HEK cells, FAbetaB cleavage, fluorescence polarization | P14735;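 active = percent inhibition above the average of all tested compounds plus 3 SD, set per screening campaign, cut at about 16% in these data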;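 note: IDE supplied by intact live HEK cells; FP after avidin binding of uncleaved biotin substrate so inhibition keeps polarization high; 0% = DMSO wells and 100% = 60 µM reference IDE inhibitor Ii1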
# Myeloid diff – compounds promoting myeloid differentiation | shares compounds with Myeloid diff 2 | ER-HoxA9 myeloid progenitors, GFP/Mac1 double-positive flow | calls only | 2,300 tested, 2% active;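 active = share of green or green-and-red cells above 9 and 9% in run 1 or 4 and 3% in run 2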
# GFP autofluor – flagged as fluorescent in myeloid differentiation counter-screen | shares compounds with Myeloid diff 2 | ER-HoxA9 myeloid progenitors, no estrogen, GFP autofluorescence flow cytometry; vehicle wells 0%, positive control 100% | fluorescence response, % (test concentration not listed) | 2,300 tested, 7.4% active | AID 651707;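 active = over 5% cells positive for green fluorescent reporter, or over 2% positive for both it and APC stain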;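 note: range taken on the double positive population between DMSO and positive control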
# * = called active by the depositor; i = inactive; . = no result given; + = active, no number; ! = not active in a repeat.
SMILES,CRFBP-R2 block,CRFBP-R2 agonist,IDE cell activ,TPT1 inh,Myeloid diff 2,IDE inh,Myeloid diff,GFP autofluor
c1ccc(OCCSc2nnc3sc4ccccc4n23)cc1,-28.2,-1.1,-3.4,4.4,i,-3.9,i,0.0
c1ccc(C(c2ccccc2)N2CCN(Cc3nc(-c4cnccn4)no3)CC2)cc1,-2.1,-1.0,8.7,-2.8,i,0.1,.,.
CCOc1ccc(S(=O)(=O)N2CCCCC2)cc1NC(=O)Cc1ccsc1,16.0,0.8,2.7,.,i,0.6,.,.
CCc1cn(C2CC(O)C(CO)O2)c(=O)[nH]c1=O (stereo not given),-10.6,0.5,4.2,.,+,-1.6,i,0.3
COc1ccc(NC(=O)N2CCN(CCC#N)CC2)cc1,0.0,7.1,2.9,-4.1,i,-1.5,i,0.5
COC(=O)[C@@]12CCCCN1[C@H](c1ccc(-c3ccc4c(c3)OCO4)cc1)[C@H]1C(=O)N(C)C(=O)[C@H]12,4.6,0.4,2.8,.,i,2.0,.,.
CCc1ccc(C(=O)Nc2ccc(OC)c(S(=O)(=O)N3CCOCC3)c2)cc1,-25.3,-0.4,1.5,2.4,i,-1.7,.,.
CC(C)CC(C(=O)NCC1CCCO1)N(C(=O)Cn1nnc(-c2ccc(F)cc2)n1)c1cccc(C(F)(F)F)c1 (stereo not given),-17.9,6.4,2.0,-3.9,i,-3.2,.,.
O=C(c1ccccc1)N(c1ccccc1)C1C=CS(=O)(=O)C1 (stereo not given),-0.8,1.7,1.9,-4.7,i,2.4,.,.
Cc1ccc(NC(=S)N(C)C)cc1C,-9.3,-0.1,.,-0.1,i,9.6,.,.
COc1cc(OC)c2c(-c3ccccc3)cc(=O)oc2c1C(CCN1CCCC(C)C1)c1ccc2c(c1)OCO2 (stereo not given),-11.9,12.6,0.5,-0.8,i,-0.6,i,0.0
CC(Oc1ccccc1Br)C(=O)N1CCc2ccccc21 (stereo not given),3.4,0.2,-0.4,-0.6,i,1.5,.,.
O=S(=O)(NCC1(N2CCOCC2)CCCCC1)c1ccccc1Cl,2.3,0.1,0.2,-0.5,i,-1.8,.,.
O=C(NCC1CC1)c1ccc(Oc2cc(Cl)cc(Cl)c2)o1,1.6,-5.7,-3.8,2.4,i,4.2,.,.
CCCS(=O)(=O)NC(=O)C1(C)CCN(C(=O)c2cccc(C(F)(F)F)c2)C1 (stereo not given),.,.,.,.,+,.,i,0.0
Cc1cccc(C(=O)NC(C(=O)Nc2cccc(S(=O)(=O)N3CCCC3)c2)C(C)C)c1 (stereo not given),1.2,-0.1,3.9,.,i,-6.9,.,.
COc1ccc(NS(=O)(=O)c2c(C)cc(C)cc2C)cn1,2.1,0.4,3.8,-9.1,i,-0.1,.,.
O=C(Nc1ccccc1)c1ccc2nc(-c3ccco3)c(-c3ccco3)nc2c1,4.0,3.0,-6.3,3.2,i,4.0,i,0.0
CC(C)[C@H](NS(=O)(=O)c1ccccc1)C(=O)OCC(=O)N1N=C(c2ccc(Cl)cc2)CC1c1ccco1 (stereo not given in full),-41.5,-0.7,-0.9,8.0,i,8.4,i,0.0
Cc1ccccc1C1C(C#N)=C2NC(=O)c3c(sc4c3CCCCC4)N2C2=C1C(=O)CC(C)(C)C2 (stereo not given),.,.,.,-12.0,.,10.2,.,.
O=C(NCCc1ccccc1)C(=O)NCC1CCCN1S(=O)(=O)c1ccccc1 (stereo not given),19.3,0.8,3.6,-2.3,+,-0.5,i,0.0
O=C(CN1C(=O)c2cccnc2Oc2ccc(Cl)cc21)Nc1ccccc1F,1.1,0.5,6.3,9.1,+,2.1,i,0.4
COc1ccc(C(=O)C(C)[n+]2ccc(C)c3ccccc32)cc1[N+](=O)[O-] (stereo not given),-26.4,30.9,-0.1,21.4,+,9.3,i,0.4
O=C1CCC(c2ccc3ccccc3c2)O1 (stereo not given),18.6,-3.6,-2.1,.,i,.,i,1.8
Cc1c(C(=O)O)sc2nc3n(c(=O)c12)CCC(C)CC3 (stereo not given),4.6,-0.6,0.1,-0.7,+,-0.2,i,0.0
SMILES,CRFBP-R2 block,CRFBP-R2 agonist,IDE cell activ,TPT1 inh,Myeloid diff 2,IDE inh,Myeloid diff,GFP autofluor
COc1ccccc1CNC(=O)c1cc(-c2ccccc2C)n(CC2CC(c3cccc([N+](=O)[O-])c3)=NO2)n1 (stereo not given),10.4,-0.6,-9.9,-5.5,i,6.1,.,.
CC(=O)c1ccc(NC(=O)c2ccccc2-c2ccccc2C(=O)O)cc1,3.5,0.9,6.1,-0.3,i,0.7,.,.
Cn1c(=O)oc2cc(NC(=O)CCl)ccc21,7.8,0.5,3.5,1.9,i,3.4,i,0.5
COc1ccc(C)cc1NC(=O)c1ccoc1C,5.3,-0.2,1.9,-3.7,i,3.3,.,.
Cc1cc(C(=O)COC(=O)c2ccc(NC(=O)CC#N)cc2)c(C)n1CCc1ccc(F)cc1,-13.8,1.2,5.6,.,i,-0.7,i,3.0
Cc1onc(-c2ccccc2)c1C(=O)N1CCc2ccccc21,10.3,-0.5,3.0,-3.4,i,-0.5,.,.
O=C(O)C1CCC(NSc2ccccc2[N+](=O)[O-])CC1 (stereo not given),-14.3,-3.6,8.9,1.4,i,-4.4,.,.
Nc1ncnc2c1ncn2[C@@H]1O[C@H](CNC(=O)[C@H](N)Cc2cscn2)[C@@H](O)[C@H]1O,-7.5,0.0,6.9,.,i,.,.,.
COC(=O)CSc1nnc(CNc2ccc(OC)cc2)n1C,8.0,-0.5,1.8,-2.0,+,4.3,i,0.3
O=C(NCc1cccs1)C(=O)NCC1OCCCN1S(=O)(=O)c1cc(F)ccc1F (stereo not given),4.7,-2.0,5.8,1.7,i,-4.4,.,.
CCN(CC)CCOC(=O)c1ccc(N/C=C(/C#N)c2nc(-c3ccc4c(c3)OCO4)cs2)cc1,-3.3,0.3,7.4,5.6,i,-0.6,.,.
CC1CN(C(=O)CSc2nc(N)c(NC(=O)c3ccc(C(F)(F)F)cc3)c(=O)[nH]2)CC(C)O1 (stereo not given),5.9,-1.3,.,.,i,.,.,.
Cc1ccc(-c2cc(C(=O)N/N=C/c3c(C)nn(C)c3C)c3ccccc3n2)c(C)c1,-14.9,-1.2,7.5,-2.5,i,-6.5,.,.
N#Cc1c(NC(=O)c2ccc(Br)o2)n(-c2ccccc2)c2nc3ccccc3nc12,-4.5,1.1,-11.6,13.1,+,0.2,i,0.3
COC(=O)c1ccccc1NC(=O)c1nc2nc(C)cc(C)n2n1,-3.0,2.1,0.4,-0.2,i,-3.2,i,0.2
O=C1N=c2ccccc2=C1c1sc(=S)n(NC(=O)c2ccccc2)c1O,5.4,-2.2,-8.4,-3.6,i,0.3,.,.
COc1ccc(NC(=O)C/C(C)=N/NC(=O)c2ccccn2)c(OC)c1,3.6,-0.1,1.5,-2.1,i,8.4,.,.
CC1Nc2ncnc(N3CCc4ccccc4C3)c2N(Cc2ccc(Br)cc2)C1=O (stereo not given),-24.7,6.0,-8.0,11.0,+!,6.1,i,0.0
